# Assay outcomes from PubChem.
# PP5 inh: PP5 (human) phosphatase inhibition; P53041; purified PP5c, OMFP substrate fluorescence; inhibition, % at 6.7 µM; 320,000 tested, 0.18% active; AID 1987;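 active = inhibition above the campaign's mean inhibition across all tested compounds plus 3 SD, cut at about 9.5% in these data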
# Calb FLC: C. albicans growth modulation with fluconazole; C. albicans CaCi-2 (fluconazole-resistant clinical isolate) + fluconazole, Alamar Blue growth, 48 h; growth inhibition, % (no concentration beside the values); 300,000 tested, 0.57% active; AID 1979;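 active = growth inhibition above about 58% in most replicates, limit read from the data, passing the limit was not always enough; inconclusive = exactly half the replicates above a set limit; inactive = most replicates below a set limit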;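 also: all wells also contain fluconazole at 8 µg/ml as a sub-toxic cotreatment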
# Beta cell apopt: blocks beta cell apoptosis; 300,000 tested, 0.8% active; AID 435005; INS-1E cytokine-induced death, ATP luminescence, 48 h; percent of positive-control rescue, neutral wells zero; protection from apoptosis, % (test concentration not listed);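 active = Every replicate reaches about 75%, or at least half do and their mean reaches it too, limit read from the data; inconclusive = At least half of replicates reach the limit but their mean does not; inactive = Under half of replicates reach the limit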;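 also: higher means more ATP so stronger rescue from cytokine killing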
# CSC inhib: blocks cancer stem cells. cancer stem cell-like cells viability, luminescence. inhibition, % at 7.5 µM. 300,000 tested, 1.1% active. AID 2717; in the data active = inhibition above about 75%; inconclusive = no clear call, values can overlap the other calls; tested in HMLE shEcad cells
# PP1 counter: blocks human PP1-alpha phosphatase, a PP5 counter-screen | 320,000 tested, 0.9% active | inhibition, % at 6.7 µM | P62136 | purified PP1alpha, OMFP fluorescence;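 active = inhibition above the mean inhibition of all tested compounds plus 3 SD, computed separately for each screening campaign, cut at about 15% in these data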
# Target sequence (P62136 whole entry, looked up): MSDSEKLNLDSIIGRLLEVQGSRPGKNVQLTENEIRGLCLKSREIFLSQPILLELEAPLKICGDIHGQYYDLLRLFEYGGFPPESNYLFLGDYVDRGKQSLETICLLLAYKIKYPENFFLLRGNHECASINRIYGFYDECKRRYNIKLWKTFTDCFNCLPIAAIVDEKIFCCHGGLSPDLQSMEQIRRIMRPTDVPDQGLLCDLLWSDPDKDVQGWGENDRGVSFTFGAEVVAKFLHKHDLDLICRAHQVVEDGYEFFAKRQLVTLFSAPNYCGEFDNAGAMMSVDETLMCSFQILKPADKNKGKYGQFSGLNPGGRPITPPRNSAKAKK
# Mdm2 MdmX PPI: inhibitors of human Mdm2/MdmX interaction. AID 485346. inhibition, % at 8 µM. SaOS-2 split-luciferase Mdm2/MdmX complementation, luminescence. 330,000 tested, 3% active;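 active = inhibition of at least 50% at 8 µM in the primary screen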
# A number is an active result; n = inactive; u = inconclusive; x = no result shown; ! = not active in a repeat. Compounds with a hit are over-represented: about 4.9% of the library has one in this group of screens.
SMILES,PP5 inh,Calb FLC,Beta cell apopt,CSC inhib,PP1 counter,Mdm2 MdmX PPI
O=C(CN1C(=O)c2cccc3cccc1c23)NC1CCCC1,n,n,n,x,n,n
Nn1cnc2c(c1=O)C1(CCCCC1)Cc1ccccc1-2,n,n,x,n,n,n
CC1CCCN(c2ccc(C(=O)Nc3cccnc3)cc2[N+](=O)[O-])C1 (configuration not stated),n,n,n,n,n,n
CC(=O)NC/C(C)=N\Nc1ccc([N+](=O)[O-])cc1,n,113,n,n,n,n
Cc1cccc(OCCCC(=O)N2CCCc3ccccc32)c1C,n,n,n,x,n,n
O=C(NCc1cccs1)c1nc2c(nnn2Cc2ccccc2Cl)c(=O)[nH]1,n,n,n,111,21,x
Cc1sc2ncnc(NCCc3ccc(S(N)(=O)=O)cc3)c2c1C,n,u,93,n,n,n
Fc1cccc(-c2cc3nc4c(c(N5CCOCC5)n3n2)CCCC4)c1,n,n,n,n,n,n
O=C(OCC#CCSc1nnc(-c2cccc3ccccc23)o1)c1cccc2[nH]ccc12,x,x,n,x,x,n
CCOC(=O)COc1ccc(S(=O)(=O)N2CCN(c3ccccc3F)CC2)cc1,n,103,n,n,n,n
CC1(C)N=C(N)N=C(N)N1c1ccc(OCCCOc2ccccc2)c(Cl)c1,n,n,103,85,n,x
O=C(/C=C/c1ccccc1[N+](=O)[O-])N1CCN(c2ccccc2F)CC1,n,n,n,n,n,n
COC(=O)c1c[nH]n2c(=O)c(Cc3ccc(F)cc3Cl)c(C)nc12,n,97,n,n,n,n
CC(C)C[C@H](N)c1cn([C@@H](Cc2ccc(O)cc2)C(=O)N2CCNCC2)nn1,n,n,n,n,n,n
COc1cc(/C=N/O)ccc1OCc1ccc(Cl)cc1,n,u,n,n,n,n
Cc1cc(NC(=O)CCC(=O)N(Cc2ccco2)C2(C(=O)NC3CCCCC3)CCCCC2)no1,n,n,n,x,n,n
CCN(CC)S(=O)(=O)c1ccc2c(c1)nc(CCC(=O)Nc1ccc3c(c1)OCO3)n2C,n,n,n,n,n,n
CCOc1ccc(C(=O)NC(=S)Nc2ccccc2N2CCOCC2)cc1Br,n,n,n,100.6,n,n
CNC(=O)COC(=O)c1c2c(nc3ccccc13)CCC2,n,110,n,n,n,n
CCC(C(=O)Nc1cc(OC)c(NC(=O)c2ccccc2)cc1OC)c1ccccc1 (configuration not stated),n,n,n,79,n,n
O=C(COc1ccc(S(=O)(=O)N2CCCC2)cc1)N1CCN(c2ccccc2F)CC1,n,n,n,n,n,n
CC(C)C[C@H]1CN=C(Nc2ccccc2)N1CCc1ccc(F)cc1,n,x,90,n,n,n
CCCCC[C@H](O)/C=C/[C@@H]1[C@@H](C/C=C\CCCC(=O)O)[C@@H](O)C[C@H]1O,n,n,n,n,n,n
CCOc1ccccc1NC(=O)CSc1nc(=O)n(CCCN2CCOCC2)c2c1CCCC2,n,n,n,n,n,n
CCOc1ccc(CO/N=C/c2c(C)[nH]c(=O)[nH]c2=O)cc1,n,n,n,n,n,n
SMILES,PP5 inh,Calb FLC,Beta cell apopt,CSC inhib,PP1 counter,Mdm2 MdmX PPI
O=C(C(Cl)Cl)N1c2ccccc2OCC1c1ccccc1 (configuration not stated),n,n,76,n,n,n
CCc1ccc(/C=C2/SC(=S)N(CCCC(=O)Nc3ccccc3C(=O)O)C2=O)cc1,n,86,n,n,n,n
COc1cc(S(=O)(=O)N(C)C2CCCCC2)c(C)cc1C,x,n,x,x,x,x
CCCCCCCNC1=CC(=O)CC(c2ccccc2)C1 (configuration not stated),n,n,91,n,n,n
Cc1ccc(C)c(N2CCN(C(=O)CCCOc3cc(=O)n(C)c4ccccc34)CC2)c1,n,n,94,n,n,n
CC1CC(CCC(=O)NC(=S)Nc2ccc(Cl)cn2)C(=O)O1 (configuration not stated),n,n,n,x,n,n
O=C(Cc1cccs1)Nc1cccc(-c2nc3cc4ccccc4cc3[nH]2)c1,n,n,n,99,n,x
Cc1ccc(C2CC(c3ccc(C)cc3)n3nc(N)nc3N2)cc1 (configuration not stated),n,n,103,x,n,n
O=C1C=C(c2ccc(F)cc2OCc2ccccc2)C[C@@H](c2ccc(F)cc2)C1,n,x,n,92.9,n,n
O=c1cc(O)nc(SCc2ccccc2)n1-c1ccccc1,n,n,n,n,17!,n
CCc1ccccc1Nc1ncnc2ccccc12,n,n,x,n,n,n
Cc1ccc2[nH]c3nc(N/N=C/c4cccc(O)c4)nnc3c2c1,n,n,n,80.8,16.5,n
CCCCC(CC)C(=O)Nc1cc(C(=O)NCc2ccc(C)cc2)ccc1N1CCC2(CC1)CC(c1cccc(Br)c1)=NO2 (configuration not stated),n,x,n,n,n,n
COc1ccc(C(C)(C)C)cc1NC(=O)Nc1ccc2c(c1)OCO2,n,n,n,83,n,n
O=C(/C=C/c1ccc(F)cc1)NC(=S)Nc1ccccc1,x,n,n,n,x,n
CC(=O)Nc1ccc(OCC(O)Cn2c3ccccc3c3ccccc32)c(C)c1 (configuration not stated),n,n,n,78,n,n
Cc1ccccc1C(=O)Nc1nnc(CC(=O)N/N=C/c2cn(Cc3ccccc3)c3ccccc23)s1,n,n,n,n,15,n
Oc1c(Br)cc(/C=N/n2c(-c3ccccc3)n[nH]c2=S)c(Br)c1O,n,n,n,106,n,x
O=C(Nc1cccnc1)c1cccc(-c2cc3ccccc3oc2=O)c1,n,n,n,n,n,n
CCN(CC)S(=O)(=O)c1ccc2c(c1)nc(CCC(=O)Nc1ccc3c(c1)OCO3)n2CC,n,n,n,n,15,n
CCCc1cc(=O)[nH]c(SCC(=O)N(CCOC)c2c(N)n(Cc3ccccc3)c(=O)[nH]c2=O)n1,n,n,n,n,n,n
CC(NC(=O)c1ccc(Br)o1)c1ccccc1 (configuration not stated),n,n,n,n,n,n
CC(C(=O)Nc1cccnc1)C1Sc2ccccc2NC1=O (configuration not stated),n,n,n,n,n,n
CC(C)=CCc1c(O)cc2c(=O)c3ccc(O)cc3oc2c1O,n,n,n,83,n,n
Cc1ccc(-n2c(Cl)c(Cl)nc(Cl)c2=O)cc1,n,x,98,91,n,x
Cn1c(N)c(C(=O)COC(=O)c2cc(-c3ccco3)nc3ccccc23)c(=O)n(Cc2ccccc2)c1=O,n,n,n,n,30,n
Cc1c(C(=O)N2CCOCC2)c(S(=O)(=O)Nc2ccccc2)c(C)n1C,n,n,n,n,n,n
O=C(CSCC(=O)N1CCCCC1)Nc1nc(-c2ccc(Cl)s2)cs1,n,n,n,n,n,n
COCc1ccc(-c2c(-c3cccc(OC)c3)sc3ccc(OC)cc23)cc1,n,x,n,n,n,n
O=C(Nc1nnc(Cc2ccccc2)s1)C1CCN(C(=O)c2ccco2)CC1,n,n,n,n,n,n
